Experimental data from PubChem BioAssay (NCI).
Compounds without any hit were thinned out: in the full panel of roughly 83,000, 20% have a hit.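 A percent growth of 40 corresponds to 60% growth inhibition; 0 means no net growth; -100 means all cells died. Active threshold: below 10.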 A number with no mark means an inactive call. Active and inactive are the calls of the source.

How the values were obtained:
Experiment in all cases: NCI-60 one-dose screen, 48 h (100 = growth as untreated, 0 = no growth, -100 = all killed)
Details in all cases: 10 µM unless noted
T-47D breast = test system: T-47D breast
BT-549 breast = test system: BT-549 breast
MDA-MB-435 melanoma = test system: MDA-MB-435 melanoma
SW-620 colon = test system: SW-620 colon
MCF7 breast = test system: MCF7 breast
HCT-116 colon = test system: HCT-116 colon
HCC-2998 colon = test system: HCC-2998 colon
KM12 colon = test system: KM12 colon

| SMILES | growth (T-47D breast) | growth (BT-549 breast) | growth (MDA-MB-435 melanoma) | growth (SW-620 colon) | growth (MCF7 breast) | growth (HCT-116 colon) [%] | growth (HCC-2998 colon) | growth (KM12 colon) |
| --- | --- | --- | --- | --- | --- | --- | --- | --- |
| C=CCCCCOc1cccc(/C=C2\N=C3SCCCN3C2=O)c1 | -2.85% (active) | 94.4% | 106% | 103% | 88.9% | 86.2 | 100% | 98.4% |
| CC(=O)c1ccc(N2C(=O)c3ccc(Oc4ccccc4)cc3C2=O)cc1 | 106% | 98.8% | 96.3% | 98.8% |  | 104 | 99.4% | 95.6% |
| COc1ccc(C(=O)OC2C(OC3C(O)COC(O[C@H]4C[C@H]5[C@@H]6CC=C7C[C@@H](O)CC[C@]7(C)[C@H]6CC[C@]5(C)[C@H]4[C@H](C)C(=O)CCC(C)C)C3OC(C)=O)OCC(O)C2O)cc1 (stereo partly drawn) | 2.99% (active) | -8.64% (active) | -47.4% (active) | -57.3% (active) | -30.8% (active) |  | 52.9% | 24.1% |
| COc1ccc(-c2cc(-c3cn(-c4cccc(Cl)c4)nc3-c3ccc(OC)cc3)[nH]c(=S)n2)cc1 | 72.1% | 103% | 63.5% | 66.6% |  | 69.7 | 55.2% | 86.7% |
| CCN(CC)CCCCCCCCNc1c2ccc(Cl)cc2nc2ccc(OC)cc12 | -37.9% (active) | -82.6% (active) | -81.9% (active) | -31.9% (active) | -75.1% (active) |  | -89.1% (active) | -49.5% (active) |
| COc1cc(C2CC(c3ccc(C)cc3)=NN2C=O)ccc1Oc1ccnc2cc(Cl)ccc12 (stereo not drawn) | 76% | 43.8% | 99% | 102% | 79.1% |  | 69.6% | 104% |
| O=C(N/N=C/c1ccccc1O)c1ccncc1 | 33.6% | 57% | 82.5% | 66.1% | 23.1% |  | 64.5% | 34.3% |
| O=C1Nc2ccc(Br)cc2/C1=N/c1nc(-c2ccccc2)cs1 | 58.9% | 73.2% | 97.8% | 88.6% | 67.4% |  | 109% | 88.3% |
| Oc1ccc(-c2nnc3c4[nH]ccc4ncn23)cc1 | 93.4% | 89.2% | 97.5% | 108% | 92.1% |  | 105% | 104% |
| O=C1C(Cl)=C(Nc2cccc3ccccc23)C(=O)c2ccccc21 | 34.3% | 73.4% | 55.9% | 68.9% |  | 47.7 | 103% | 58.4% |
| N=C(N)c1ccc(NCCNc2ccc(C(=N)N)cc2)cc1 | 137% | 133% | 105% | 106% | 101% |  | 119% | 105% |
| CCCCCCCCCCCCNC(=O)N[C@H](C(=O)N[C@H]1/C=C/CCNC(=O)/C=C/[C@H](C)NC1=O)C(C)C | -41.9% (active) | -87.2% (active) | -40.1% (active) | -22.3% (active) | 14.1% |  | -95.8% (active) | -62.4% (active) |
| CS(=O)(=O)c1ccc(C(=O)N/N=C/c2cccc3ccccc23)cc1 | 85.3% | 87.6% | 17.1% | 63.2% | 44.9% |  | 84.5% | 50.8% |
| c1ccc2oc(-c3cnc4nonc4n3)cc2c1 | 79.7% | 95.8% | 109% | 94% |  | 90.1 | 120% | 112% |
| CCCCOc1nc2ccc(C)cc2cc1/C=C/C(=O)/C=C(O)/C=C/c1cc2cc(C)ccc2nc1OCCCC | 89.2% | 90.8% | 107% | 107% | 100% |  | 108% | 102% |
| CSc1nc(N)c2[nH]c(-c3cc4ccccc4[nH]c3=O)nc2n1 | 72.9% | 47.9% | 102% | 90.1% | 65.7% |  | 95% | 96.9% |
